Source: PubChem BioAssay (EPA / NIEHS)
Active and inactive are the calls of the source. How the source made its calls: active means hit-call score of the fitted dose curve at least 0.9, where 1 is the maximum; inactive means score below 0.9.

What was measured:
[1] = read-out: TIMP metallopeptidase inhibitor 2 (TIMP2), TIMP2 (gene 7077); experiment: BSK_KF3CT_TIMP2: BioMAP Diversity Plus: KF3CT Assay for TIMP metallopeptidase inhibitor 2 (TIMP2) Biomarker Activity (AID 2283071); details: primary human keratinocytes with fibroblasts; actives raise or lower the signal
Summary of the method: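 Keratinocyte–fibroblast co-culture, 24 h exposure; TIMP-2 ELISA, DMSO-normalised bidirectional fit. Parallel SRB (0.1%, TCA-fixed, 560 nm) total-protein staining gauges cytotoxicity.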

[2] = read-out: Transforming growth factor beta 1 (TGFb1), TGFB1 (gene 7040); experiment: BSK_KF3CT_TGFb1: BioMAP Diversity Plus: KF3CT Assay for Transforming growth factor beta 1 (TGFb1) Biomarker Activity (AID 2283072); details: primary human keratinocytes with fibroblasts; actives raise or lower the signal
Summary of the method: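 Signal changes in either direction, relative to DMSO, define activity here. TGF-b1 is read by ELISA from a human keratinocyte-fibroblast co-culture 24 h post-dose.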

[3] = read-out: C-C motif chemokine 2 (Homo sapiens) (UniProt P13500); experiment: BSK_KF3CT_MCP1: BioMAP Diversity Plus: KF3CT Assay for Monocyte Chemoattractant Protein 1 (MCP1/CCL2) Biomarker Activity (AID 2283073); details: primary human keratinocytes with fibroblasts; actives raise or lower the signal
Summary of the method: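 Biomarker MCP-1 is measured by ELISA in primary human keratinocytes co-cultured with foreskin fibroblasts, 24 h after chemical treatment; DMSO serves as the negative control and activity baseline.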

[4] = read-out: Matrix Metallopeptidase 9 (MMP9), MMP9 (gene 4318); experiment: BSK_KF3CT_MMP9: BioMAP Diversity Plus: KF3CT Assay for Matrix Metallopeptidase 9 (MMP9) Biomarker Activity (AID 2283074); details: primary human keratinocytes with fibroblasts; actives raise or lower the signal;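 on AC50: MMP9 protein level quantified by ELISA in the co-culture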
Summary of the method: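 Human keratinocyte and foreskin fibroblast co-culture exposed to chemicals for 24 h; MMP9 biomarker measured by ELISA, bidirectional fitting relative to DMSO; cytotoxicity tracked by SRB total protein staining in parallel cultures.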

[5] = read-out: urokinase plasminogen activator (uPA), PLAU (gene 5328); experiment: BSK_KF3CT_uPA: BioMAP Diversity Plus: KF3CT Assay for urokinase plasminogen activator (uPA) Biomarker Activity (AID 2283075); details: primary human keratinocytes with fibroblasts; actives raise or lower the signal
Summary of the method: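 Primary human keratinocyte/foreskin fibroblast co-culture exposed to chemical; uPA measured by ELISA at 24 h. Bidirectional fit versus DMSO, with parallel SRB total-protein staining for cytotoxicity.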

CD40, CD40 (gene 958) [6] = experiment: BSK_LPS_CD40: BioMAP Diversity Plus: LPS Assay for CD40 Biomarker Activity (AID 2283076); details: primary human HUVEC with PBMC; actives raise or lower the signal
Summary of the method: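 Using a multiplexed primary human co-culture (umbilical vein endothelium plus PBMC), CD40 was read by ELISA 24 h after dosing, with cytotoxicity tracked by sulforhodamine B staining of parallel cultures and activity fitted bidirectionally versus DMSO.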

[7] = read-out: E-selectin (Homo sapiens) (UniProt P16581); experiment: BSK_LPS_Eselectin: BioMAP Diversity Plus: LPS Assay for Eselectin Biomarker Activity (AID 2283077); details: primary human HUVEC with PBMC; actives raise or lower the signal
Summary of the method: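 Dose chemical onto LPS-driven HUVEC/PBMC co-culture; after 24 h, run ELISA for E-selectin; fit up- and down-going responses relative to DMSO control.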

[8] = read-out: Interleukin-8 (IL8), CXCL8 (gene 3576); experiment: BSK_LPS_IL8: BioMAP Diversity Plus: LPS Assay for Interleukin-8 (IL8) Biomarker Activity (AID 2283078); details: primary human HUVEC with PBMC; actives raise or lower the signal
Summary of the method: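 In this LPS system, chemical-treated human umbilical vein endothelium/PBMC co-cultures were harvested at 24 h for IL-8 ELISA.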

[9] = BSK_LPS_SRB: Viability Assessment in the BioMAP Diversity Plus: LPS Assay (AID 2283079); details: primary human HUVEC with PBMC;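 further: total protein by sulforhodamine B absorbance as a cytotoxicity measure; measured one day after compound addition; fitted in both directions against DMSO so loss or gain of signal counts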
Summary of the method: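 Cytotoxicity endpoint in human endothelial–PBMC co-culture: 24 h exposure, then SRB (0.1%) staining, 560 nm read.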

[10] = read-out: Interleukin-1 alpha (IL1a), IL1A (gene 3552); experiment: BSK_LPS_IL1a: BioMAP Diversity Plus: LPS Assay for Interleukin-1 alpha (IL1a) Biomarker Activity (AID 2283080); details: primary human HUVEC with PBMC; actives raise or lower the signal
Summary of the method: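 Primary human HUVEC and PBMC co-culture stimulated with LPS is dosed and harvested at 24 h. Both increases and decreases in ELISA-measured IL-1a are scored relative to DMSO.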

[11] = read-out: Monocyte Chemoattractant Protein-1 (MCP1), CCL2 (gene 6347); experiment: BSK_LPS_MCP1: BioMAP Diversity Plus: LPS Assay for Monocyte Chemoattractant Protein-1 (MCP1) Biomarker Activity (AID 2283081); details: primary human HUVEC with PBMC; actives raise or lower the signal;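 on AC50: secreted MCP-1 protein quantified by ELISA in culture supernatant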
Summary of the method: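 Values derive from bidirectional fitting against DMSO of ELISA-measured MCP-1 in a human primary endothelial and mononuclear cell co-culture, 24 h after chemical addition under LPS activation.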

[12] = BSK_LPS_PGE2: BioMAP Diversity Plus: LPS Assay for Prostaglandin E2 (PGE2) Biomarker Activity (AID 2283082); details: primary human HUVEC with PBMC; actives raise or lower the signal;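 on AC50: secreted prostaglandin E2 measured by ELISA in LPS-stimulated co-culture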
Summary of the method: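 Endpoint derived from bidirectional curve fitting versus DMSO of ELISA-measured PGE2 in LPS-stimulated human primary vascular co-culture (HUVEC with PBMC) harvested at 24 h.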

[13] = read-out: Macrophage colony-stimulating factor (MCSF), CSF1 (gene 1435); experiment: BSK_LPS_MCSF: BioMAP Diversity Plus: LPS Assay for Macrophage colony-stimulating factor (MCSF) Biomarker Activity (AID 2283083); details: primary human HUVEC with PBMC; actives raise or lower the signal
Summary of the method: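 Bidirectional fit versus DMSO of ELISA-measured M-CSF in co-cultured human umbilical vein endothelial cells and PBMC, sampled 24 h after dosing.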

[14] = read-out: Tissue Factor, F3 (gene 2152); experiment: BSK_LPS_TissueFactor: BioMAP Diversity Plus: LPS Assay for Tissue Factor Biomarker Activity (AID 2283084); details: primary human HUVEC with PBMC; actives raise or lower the signal
Summary of the method: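 Read-out: CD142 ELISA, 24 h. System: LPS-driven human endothelial/PBMC co-culture. Analysis: up- or down-signal fitted against DMSO.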

[15] = read-out: Tumor necrosis factor (Homo sapiens) (UniProt P01375); experiment: BSK_LPS_TNFa: BioMAP Diversity Plus: LPS Assay for Tumour Necrosis Factor alpha (TNFa) Biomarker Activity (AID 2283085); details: primary human HUVEC with PBMC; actives raise or lower the signal
Summary of the method: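 Primary human vascular co-culture of HUVEC and PBMC; TNFa ELISA 24 h after treatment, analysed as increase or decrease relative to DMSO control.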

CD40, CD40 (gene 958) [16] = experiment: BSK_SAg_CD40: BioMAP Diversity Plus: SAg Assay for CD40 Biomarker Activity (AID 2283088); details: primary human HUVEC with PBMC; actives raise or lower the signal
Summary of the method: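 Endpoint derived by fitting increases or decreases versus DMSO controls. CD40 is detected by fluorescence ELISA in a human vascular co-culture of endothelium and PBMC at 24 h.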

CD69, CD69 (gene 969) = experiment: BSK_SAg_CD69: BioMAP Diversity Plus: SAg Assay for CD69 Biomarker Activity (AID 2283089); details: primary human HUVEC with PBMC; actives raise or lower the signal;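 on AC50: cell surface CD69 protein quantified by ELISA with fluorescence detection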
Summary of the method: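 Values derive from bidirectional fitting relative to DMSO vehicle. Cells: umbilical vein endothelium plus peripheral blood mononuclear cells, treated 24 h before fluorescent ELISA for CD69.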

[17] = read-out: Monocyte Chemoattractant Protein-1 (MCP1), CCL2 (gene 6347); experiment: BSK_SAg_MCP1: BioMAP Diversity Plus: SAg Assay for Monocyte Chemoattractant Protein-1 (MCP1) Biomarker Activity (AID 2283090); details: primary human HUVEC with PBMC; actives raise or lower the signal
Summary of the method: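 MCP-1 levels in the endothelial–PBMC SAg co-culture were quantified by ELISA at 24 h post-dosing; both increases and decreases versus DMSO scored. Cytotoxicity monitored by SRB total protein in parallel cultures.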

[18] = read-out: Vascular cell adhesion molecule 1 (VCAM1), VCAM1 (gene 7412); experiment: BSK_LPS_VCAM1: BioMAP Diversity Plus: LPS Assay for Vascular cell adhesion molecule 1 (VCAM1) Biomarker Activity (AID 2283086); details: primary human HUVEC with PBMC; actives raise or lower the signal
Summary of the method: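 Primary human vascular co-culture (umbilical vein endothelium plus PBMC) stimulated with LPS received chemical; 24 h later VCAM-1 was read by ELISA. Overt cytotoxicity was assessed by sulforhodamine B staining of parallel cultures at the same time point.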

Measured: AC50

E-selectin (Homo sapiens), sequence (P16581 whole entry, looked up): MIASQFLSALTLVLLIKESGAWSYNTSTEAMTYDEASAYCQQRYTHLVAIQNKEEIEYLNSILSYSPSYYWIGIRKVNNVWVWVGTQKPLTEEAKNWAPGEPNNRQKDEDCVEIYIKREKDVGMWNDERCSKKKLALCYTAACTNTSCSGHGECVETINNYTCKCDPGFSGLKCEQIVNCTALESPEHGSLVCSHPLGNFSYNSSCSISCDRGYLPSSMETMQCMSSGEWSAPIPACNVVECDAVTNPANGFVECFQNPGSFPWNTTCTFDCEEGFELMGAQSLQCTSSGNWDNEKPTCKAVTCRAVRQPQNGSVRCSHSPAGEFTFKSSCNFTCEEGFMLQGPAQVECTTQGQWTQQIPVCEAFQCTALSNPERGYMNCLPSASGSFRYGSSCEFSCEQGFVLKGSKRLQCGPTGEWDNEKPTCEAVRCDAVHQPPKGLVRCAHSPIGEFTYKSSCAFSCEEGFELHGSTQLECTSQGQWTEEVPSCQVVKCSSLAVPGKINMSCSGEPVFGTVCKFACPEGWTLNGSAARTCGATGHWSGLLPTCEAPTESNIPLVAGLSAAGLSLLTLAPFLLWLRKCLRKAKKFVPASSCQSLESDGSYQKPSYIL
Tumor necrosis factor (Homo sapiens), sequence (P01375 whole entry, looked up): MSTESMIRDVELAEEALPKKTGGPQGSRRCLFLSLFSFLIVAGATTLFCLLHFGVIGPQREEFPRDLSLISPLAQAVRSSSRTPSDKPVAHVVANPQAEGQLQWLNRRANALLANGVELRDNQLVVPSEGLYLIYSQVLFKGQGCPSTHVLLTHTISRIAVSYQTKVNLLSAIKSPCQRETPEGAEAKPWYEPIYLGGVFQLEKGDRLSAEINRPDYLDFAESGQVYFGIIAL

CC(C)(C)C(=O)C(Oc1ccc(Cl)cc1)n1cncn1 (stereo not drawn)
not listed: [18]
inactive: all other assays above

COc1cc(Cl)c(OC)cc1Cl
not listed: [18]
inactive: all other assays above

CO/N=C(/C1=NOCCO1)c1ccccc1Oc1ncnc(Oc2ccccc2Cl)c1F
inactive: [1] | [2] | [5] | [10] | [12] | [14] | [15]
active: [3] 28.6 µM | [4] 30.6 µM | CD40, CD40 (gene 958) [6] 13 µM | [7] 15.2 µM | [8] 20 µM | [9] 11.4 µM | [11] 22.1 µM | [13] 19.2 µM | CD40, CD40 (gene 958) [16] 14.9 µM | CD69, CD69 (gene 969) 9.36 µM | [17] 27.2 µM

CNC(=O)Oc1cccc2ccccc12
active: CD40, CD40 (gene 958) [6] 20 µM | [9] 13.3 µM | [12] 1.63 µM | [13] 20 µM | [18] 9.39 µM
inactive: all other assays above
